D2 ag-1: activates the human D2 dopamine receptor. P14416. HEK293 T-REx D2 cells, calcium flux agonist mode. activation, % at 2 µM. 340,000 tested, 0.53% active;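 active means activation over 3 SD above normal in the single-dose calcium agonist read, cut at about 30% in these data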
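Agonism scored from kinetic calcium signal (1 read/sec, 180 s) following compound pin transfer, after a 10 s baseline. Cells: HEK293 Trex line expressing inducible D2 receptor coupled to calcium, dye-loaded after overnight culture at 30 C.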
D2 ag-2: human D2 receptor agonism in beta-arrestin assay; 360,000 tested, 0.084% active; P14416; activation, % (no concentration beside the values); DiscoveRx PathHunter D2 beta-arrestin, luminescence, 90 min; 100% = 57 uM dopamine signal; in the data active means activation above about 40%; inconclusive means between about 15% and that limit
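Agonist mode: compounds alone added to overnight-plated D2 PathHunter cells for 90 min at 37 C, with 57 uM final dopamine (EC100) defining full response. Beta-arrestin recruitment detected by chemiluminescent reagent, read after 1 h at ambient temperature.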
D2 PAM-1: positively modulates the human D2 dopamine receptor allosterically. 340,000 tested, 0.34% active. AID 485347. HEK293 T-REx D2, calcium flux, EC20 dopamine potentiation. potentiation, % at 10 µM;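 active means potentiation over 3 SD above the plate norm, cut at about 30% in these data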
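Calcium flux readout, no-wash dye, 1 read/s. Inducible HEK293 Trex D2 line, overnight 30 C. Compound alone 180 s (agonist flags), then EC20 dopamine, another 180 s to score potentiation.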
D2 antagonist: antagonizes the human D2 dopamine receptor; P14416; HEK293 TREx D2 cells, calcium flux, dopamine EC80; inhibition, % at 10 µM; 340,000 tested, 2% active; AID 485344; in the data active means inhibition above about 30%; inactive means below that, where a call was filed
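Inhibition of EC80 dopamine-driven calcium flux, recorded kinetically, defines activity here; cells are a tetracycline-induced HEK293 T-REx line expressing force-coupled D2.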
D2 PAM-2: positive allosteric modulators of human D2 dopamine receptor | DiscoveRx D2 beta-arrestin cells, luminescence, 90 min; 100% = 57 uM dopamine signal | potentiation, % (concentration not given with the values) | 360,000 tested, 0.23% active | P14416 | AID 624464; in the data active means potentiation above about 50%; inconclusive means mostly about 30% to 49%
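PathHunter beta-arrestin assay in DiscoveRx D2 cells. Compounds were added with an EC20 of dopamine (50 nM final) for 90 min at 37 deg C. Luminescence was read 1 h after detection reagent, with 57 uM dopamine as the EC100 control.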
D3 ag: confirmation of human D3 dopamine receptor agonists, beta-arrestin; shares compounds with D2 ag-1; DiscoveRx D3 beta-arrestin cells, luminescence, 90 min; Potency, µM (top dose mostly 76.9 µM), usual class: activators; 2,300 tested, 4% active; AID 720506; further: nearly all actives have a fitted effect of over 70% in size
Target sequence (P35462 whole entry, looked up): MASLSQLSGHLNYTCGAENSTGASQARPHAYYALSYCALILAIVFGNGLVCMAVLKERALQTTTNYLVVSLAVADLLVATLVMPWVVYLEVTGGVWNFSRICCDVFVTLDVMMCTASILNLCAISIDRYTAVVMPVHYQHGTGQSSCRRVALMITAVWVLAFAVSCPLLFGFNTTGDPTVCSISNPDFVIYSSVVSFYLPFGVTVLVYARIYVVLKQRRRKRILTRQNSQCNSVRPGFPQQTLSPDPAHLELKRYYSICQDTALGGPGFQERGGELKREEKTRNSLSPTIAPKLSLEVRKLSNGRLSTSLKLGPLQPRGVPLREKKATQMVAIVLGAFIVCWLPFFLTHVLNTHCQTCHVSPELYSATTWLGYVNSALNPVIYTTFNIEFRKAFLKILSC
D2 ag-3: counter-screen for D3 agonists: human D2 dopamine receptor agonism. 2,300 tested, 5.9% active. shares compounds with D2 ag-1. Potency, µM (series often up to 76.9 µM), actives largely listed as activators. DiscoveRx PathHunter D2 beta-arrestin, luminescence, 90 min; response scale: percent relative to full dopamine signal; further: nearly all actives have a fitted effect of over 70% in size
A number is an active result; . = inactive; ? = inconclusive; / = not tested or not shown. Hits are enriched below; roughly 2.4% of the tested compounds scored in any of these assays. Unless noted, the call rests on the fitted dose curve; in most records, active means well fitted activation curve with a large enough effect; inconclusive means small, poorly fitted or top-dose-only effect; inactive means flat fitted curve, though single readings scatter.

SMILES	D2 ag-1	D2 ag-2	D2 PAM-1	D2 antagonist	D2 PAM-2	D3 ag	D2 ag-3
N#Cc1c(/N=C/c2ccc(-c3ccc(C(=O)O)c(Cl)c3)o2)sc2c1CCCC2	45.3	?	.	.	.	39.8µM	?
CCOc1ccccc1C(=O)NC1CC2CCCC(C1)N2C1CC1 (stereo not drawn)	.	.	.	.	.	/	/
O=C(CCN1CCN(c2ccccc2)CC1)Nc1cccc(Br)c1	60	.	.	75	.	.	.
C(#Cc1ccccc1)CN1CCN(c2ccccn2)CC1	45.2	.	.	.	.	.	.
CCC(CC)c1nnc(NC(=O)c2cc(-c3ccccc3)nc3ccccc23)s1	/	.	/	/	.	.	.
Cc1onc(-c2ccccc2)c1C(=O)NNC(=S)NC(=O)c1ccc(Br)cc1	46	.	.	36	.	.	.
Cc1ccc(S(=O)(=O)c2ccc([N+](=O)[O-])cn2)cc1	.	.	.	.	.	/	/
O=C(NNS(=O)(=O)c1ccccc1[N+](=O)[O-])c1cccc(Br)c1	/	.	/	/	.	/	/
COc1ccc(N(C(=O)COc2ccc(Br)cc2)S(=O)(=O)c2ccc(C)cc2)cc1	.	/	.	/	/	/	/
CCCN(CCC)S(=O)(=O)c1ccc(C(=O)OCCN2C(=O)c3cccc4c(N5CCOCC5)ccc(c34)C2=O)cc1	62	.	.	.	.	.	.
CCCN1C(=O)/C(=C/c2c(NCCCOC(C)C)nc3c(C)cccn3c2=O)SC1=S	.	.	.	.	.	.	.
CN1CCc2c(sc(NC(=O)c3ccc([N+](=O)[O-])o3)c2C(N)=O)C1	74.6	.	.	.	.	.	.
COC(=O)c1ccc(C(=O)N2CCCC(N3CCN(c4ccccc4)CC3)C2)nc1 (stereo not drawn)	43	.	.	.	.	.	.
COC(=O)/C=c1/s/c(=C(/C#N)C(=O)N2CCCCC2)n(-c2ccccc2)c1=O	.	.	.	.	.	/	/
O=C(OCCN1C(=O)c2cccc3c(N4CCOCC4)ccc(c23)C1=O)c1ccc(Cl)cc1	70	.	.	.	.	.	.
O=C(NCc1cccnc1)C(=O)NCC(c1ccco1)N1CCN(c2ccccc2)CC1 (stereo not drawn)	31.9	?	.	.	.	?	?
COc1cccc(-c2ccc3nnc(SCC(=O)N4CCCC4)n3n2)c1	.	.	.	.	.	/	/
Cc1nc(-c2nc(-c3c(C(=O)NNC(=O)Nc4cccc(Cl)c4)noc3C)cs2)cs1	40	.	.	49	.	.	.
COc1ccc(Br)cc1CN1CCN(C(=O)c2ccco2)CC1	/	.	/	/	.	.	.
CCN(CC)C(=O)c1cccc(NC(=O)CCc2nc3sc4c(c3c(=O)[nH]2)CCCC4)c1	.	.	.	.	.	.	.
CCc1ccc(N/C(=N/c2nc(C)cc(C)n2)NC(C)=O)cc1	.	.	.	.	.	/	/
CCCCN(CC)CCCNC(=O)CC1Nc2ccccc2NC1=O (stereo not drawn)	74.7	.	.	40.5	.	.	.
COc1ccc(CN2CCN(c3ccccn3)CC2)c(OC)c1	84	?	.	83	.	.	?
FC(F)(F)c1ccccc1Cc1c(-c2ccc(Cl)cc2)nc2ccc(Br)cn12	/	.	/	/	.	/	/
CC(C)[C@H](CO)NC(=O)[C@H]1O[C@@H](n2ccc(=O)[nH]c2=O)[C@H](O)[C@@H]1O	/	.	/	/	.	/	/
SMILES	D2 ag-1	D2 ag-2	D2 PAM-1	D2 antagonist	D2 PAM-2	D3 ag	D2 ag-3
c1ccc(COc2ccc(CN3CCN(c4ccccn4)CC3)cc2)cc1	77.1	46.5	.	75.5	.	?	11.2µM
COc1cccc(-n2c(CN3CCN(c4ccccn4)CC3)nc3ccc([N+](=O)[O-])cc3c2=O)c1	.	.	.	.	.	.	.
CC(C)n1cc(C(=O)N2CCCC(N3CCN(c4cccc(Cl)c4)CC3)C2)cn1 (stereo not drawn)	52	.	.	.	.	.	.
COc1cc(NC(=O)CCN2CCN(c3ccccc3F)CC2)cc(OC)c1	30.5	.	.	40.2	.	?	.
c1ccc(-c2ccc(CN3CCN(c4ncccn4)CC3)cc2)cc1	78.8	?	.	117.9	.	?	?
CCOC(=O)c1sc(NC(=O)CSCc2c(C)noc2C)nc1C	.	.	.	.	.	.	.
COc1cc(C(=O)CCN2CCC(c3ccccc3)C2)cc(OC)c1OC (stereo not drawn)	46	.	.	.	.	.	.
Cc1cc(C)c(NC(=O)C(C)N2CCCCCC2)c(C)c1 (stereo not drawn)	.	.	.	.	.	/	/
COc1ccc(-n2c(CN3CCN(c4ccccc4)CC3)nc3ccc([N+](=O)[O-])cc3c2=O)c(OC)c1	.	.	.	.	.	/	/
Fc1ccccc1N1CCN(CC2CCCCC2)CC1	.	.	.	89	.	.	.
CCOc1ccc(N2CC(C(=O)NNC(=O)c3ccc(Br)cc3)CC2=O)cc1 (stereo not drawn)	.	.	.	.	.	/	/
O=C(NCc1cccnc1)C(=O)NCC(c1ccco1)N1CCN(c2ccccc2F)CC1 (stereo not drawn)	62.6	41.4	.	.	.	.	?
CCn1nc(CC(=O)Nc2ccc(-n3cnnn3)c(C)c2)c2ccccc2c1=O	.	.	.	.	.	/	/
COc1ccc(NC(=O)COC(=O)CNC(=O)c2cccs2)cc1Cl	.	.	.	.	.	.	.
O=C(NCCc1ccccc1)c1nc2nc(-c3cccs3)cc(C(F)(F)F)n2n1	.	.	.	40.4	.	.	.
CCCn1c(CCc2ccccc2)nnc1SCC(=O)N1CCCC1	.	.	.	.	.	/	/
CCOc1cc(CN2CCCC(N3CCN(c4ccc(F)cc4)CC3)C2)ccc1OC (stereo not drawn)	.	.	.	.	.	/	/
Clc1ccc(CN2CCN(c3ncccn3)CC2)cc1	73.0	68.3	.	84.9	53.1	?	2.82µM
Cc1cccc(C(=O)OCC(=O)NCCNC(=O)COC(=O)c2cccc(C)c2C)c1C	.	.	.	.	.	/	/
Cc1ccccc1CC(=O)Nc1sc(C(C)C)cc1C(=O)N1CCOCC1	/	.	/	/	.	/	/
COc1ccc(N(C(=O)CNC(=O)c2ccco2)C(C(=O)NC2CCCC2)c2cccnc2)cc1 (stereo not drawn)	.	.	.	.	.	/	/
COc1ccc(-c2c(C3=CCCCC3)oc3ccc(-c4ccc5c(c4)OCO5)cc23)cn1	/	.	/	/	.	/	/
CN(CC(=O)Nc1ccc(F)cc1)C(=O)Cn1c(=O)oc2ccccc21	.	.	.	.	.	.	.
COc1cc2c(cc1NC(=O)c1ccccc1C)n(C)c(=O)n2C	.	/	.	/	/	/	/

High-throughput results (PubChem)
